# An excerpt weighted towards active compounds, which were near 6.6% of everything screened.
# Mtb FBA inh: inhibits M. tuberculosis FBA enzyme; purified M. tuberculosis FBA, fluorescence read-out; inhibition, % at 1 µM; hit rate 2.3% among 360,000; AID 588726;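 also: 0% = vehicle and 100% = reference inhibitor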
# Target sequence (P9WQA3 whole entry, looked up): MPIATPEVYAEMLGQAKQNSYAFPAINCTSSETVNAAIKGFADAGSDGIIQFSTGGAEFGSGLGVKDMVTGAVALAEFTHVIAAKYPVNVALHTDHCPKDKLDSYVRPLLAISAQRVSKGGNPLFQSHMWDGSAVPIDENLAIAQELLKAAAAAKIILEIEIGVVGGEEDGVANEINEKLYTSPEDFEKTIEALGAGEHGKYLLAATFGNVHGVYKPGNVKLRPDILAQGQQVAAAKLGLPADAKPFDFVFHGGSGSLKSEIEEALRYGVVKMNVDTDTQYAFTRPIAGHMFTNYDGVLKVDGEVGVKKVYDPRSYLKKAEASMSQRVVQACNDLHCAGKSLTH
# Anthrax LF inh2: inhibitors of Bacillus anthracis lethal factor protease | multiplex microsphere protease cleavage assay, LF | inhibition, % at 10 µM | hit rate 0.12% among 360,000 | AID 588501; in the data active = inhibition above about 30%; inconclusive = no clear call, values can overlap the other calls; also: plate controls were buffer without enzyme for full effect and enzyme alone for no effect
# BoNT-F LC inh: inhibitors of Botulinum neurotoxin F light chain protease. inhibition, % at 10 µM. AID 588497. hit rate 0.22% among 360,000. Multiplex microsphere protease cleavage assay, flow cytometry; in the data active = inhibition above about 35%, passing the limit was not always enough; inconclusive = no clear call, values can overlap the other calls; also: plate controls were buffer without enzyme for full effect and enzyme alone for no effect
# Autofluor counter: flagged as autofluorescent in microsphere protease counterscreen; compound autofluorescence counterscreen, microsphere flow cytometry; hits give high values; hit rate 3.1% among 360,000; AID 624483; fluorescence intensity (test concentration not listed); in the data active = fluorescence intensity above about 16000; inconclusive = no clear call, values can overlap the other calls
# GDH-TPI counter-1: counter-screen for M. tuberculosis FBA inhibitors: GDH-TPI coupled enzymes. GDH-TPI coupled enzyme counterscreen, NADH absorbance. inhibition, % at 4.8 µM. hit rate 1.2% among 360,000; in the data active = inhibition above about 30%;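 also: 0% = DMSO wells and 100% = wells lacking the enzyme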
# BoNT-A LC inh2: BoNT A light chain protease inhibition. multiplex microsphere protease substrate cleavage, flow cytometry. inhibition, % at 10 µM. hit rate 0.17% among 360,000. AID 588499; in the data active = inhibition above about 30%; inconclusive = no clear call, values can overlap the other calls; also: plate controls were buffer without enzyme for full effect and enzyme alone for no effect
# BoNTA LC inh 1: blocks botulinum neurotoxin A light chain protease; multiplex microsphere protease assay, flow cytometry; shares compounds with BoNT-F LC inh; hit rate 3% among 720; inhibition, % at 10 µM; in the data active = inhibition above about 32%
# BoNT-F LC CP1: inhibitors of Botulinum neurotoxin F light chain protease | shares compounds with BoNT-F LC inh | multiplex microsphere protease cleavage assay, flow cytometry | inhibition, % at 10 µM | 720 tested, under 10 active; call rule not given here
# Anthrax LF CP1: inhibitors of Bacillus anthracis lethal factor protease | shares compounds with BoNT-F LC inh | multiplex microsphere protease cleavage assay, LF | inhibition, % at 10 µM | 720 tested, under 10 active | AID 602142; call rule not given here
# Mtb FBA inh conf: Mtb FBA inhibition, confirmed; shares compounds with Mtb FBA inh; purified M. tuberculosis FBA, fluorescence read-out; inhibition, % at 1 µM; hit rate 78% among 5,600; AID 651616;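 also: 0% = vehicle wells and 100% = reference inhibitor wells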
# GDH-TPI counter-2: inhibits GDH-TPI coupling enzymes, flagging Mtb FBA hits; GDH-TPI coupled enzyme counterscreen, fluorescence; inhibition, % at 1 µM; hit rate 81% among 5,600; shares compounds with Mtb FBA inh; in the data active = inhibition above about 10%
# * marks the source's active call; other numbers are inactive results; ? = inconclusive; · = not tested or not shown. Rule as the data show it, unless noted: active = inhibition above about 27%; inactive = the rest.
SMILES,Mtb FBA inh,Anthrax LF inh2,BoNT-F LC inh,Autofluor counter,GDH-TPI counter-1,BoNT-A LC inh2,BoNTA LC inh 1,BoNT-F LC CP1,Anthrax LF CP1,others
O=[N+]([O-])c1cccc(S(=O)(=O)N2CCCC2)c1,1,-2,33,2590,-1,3,-2,-4,-4,
Cc1c(C)c2ccc(OCC(=O)N[C@@H](Cc3c[nH]c4ccccc34)C(=O)O)cc2oc1=O,10,-2,-13,3960,27,0,·,·,·,
COc1ccc(C(=O)NC(C)c2ccc(-n3ccnc3)cc2)cc1S(=O)(=O)N1CCOCC1 (configuration not stated),2,-1,-2,?,4,0,·,·,·,
Cn1c(=O)[nH]c(=O)c2c1nc(OC(=O)c1ccccc1)n2CC(O)COc1ccccc1 (configuration not stated),0,-2,14,2908,-5,-1,·,·,·,
CCOc1cc(/C=C(\C#N)C(=O)NCc2cccnc2)ccc1O,-25,-2,-2,2247,3,0,·,·,·,
CN(C)C(=O)c1cccc(-c2ccc3nncn3c2)c1,-2,-3,4,2977,14,0,·,·,·,
CC(=O)C1C(c2ccc(F)cc2)c2c(noc2C)CC1(C)O (configuration not stated),1,-6,37*,4546,-2,-3,0,1,3,
CCOC(=O)c1sc2nc(C(C)C)c3c(c2c1N)CC(C)(C)OC3,6,-7,-1,2432,4,0,·,·,·,
CN1C(=O)C(C)(C)N(C(=O)c2cccc([N+](=O)[O-])c2)c2ccccc21,-1,4,?,4071,-1,-3,·,·,·,
Cc1nn(CC(=O)NCCc2cccs2)c(=O)c2cc3ccccc3n12,5,34*,3,5756,6,38*,-2,-2,-7,
O=C(CN(C(=O)CNS(=O)(=O)c1ccc(F)cc1)c1ccccc1F)NCc1ccco1,2,-4,35*,2961,4,-2,1,0,2,
Cc1cc2cc(CNC(=O)NC3CCCCC3)ccc2[nH]1,-2,-62,-131,2837,2,37*,6,-48,-14,
NC(=O)C(c1ncc(C(F)(F)F)cc1Cl)c1c(Cl)cccc1Cl (configuration not stated),2,?,48*,?,5,?,0,-3,5,
COc1c(C)cccc1C(=O)NCc1ccc2c(c1)OCO2,0,-12,36*,3541,1,-1,0,-4,1,
O=c1c2c(-c3ccccc3)csc2nc2c3ccccc3c(NCCN3CCOCC3)nn12,29*,5,2,4402,0,32*,7,-8,2,Mtb FBA inh conf=94*;GDH-TPI counter-2=66*
CCc1ccc(OCc2nnc(SCC(=O)Nc3cccc(C(=O)N4CCOCC4)c3)o2)cc1,-7,1,46*,2064,0,5,1,0,0,
Cc1ccc(-c2csc(NC(=O)c3ccccc3F)c2C(=O)O)cc1,4,20,35*,3981,25,4,0,-5,-7,
CCC(C)(C)n1nnnc1C(c1cc2ccc(OC)cc2[nH]c1=O)N1CCCCC1 (configuration not stated),2,-6,3,10987,20,2,-2,0,-5,
CC(Oc1ccccc1C(N)=O)C(=O)Nc1ccc(S(=O)(=O)N2CCCC2)cc1 (configuration not stated),0,-2,5,5565,-4,0,·,·,·,
CCCCOc1ccc(C(=O)N2CCN(c3ccc(N4CCOCC4)nn3)CC2)cc1,30*,23,59*,?,5,8,1,-3,2,Mtb FBA inh conf=7;GDH-TPI counter-2=-6
COc1ccc(-c2cc(C(F)(F)F)nc(SCCC(=O)N3CCN(C)CC3)n2)cc1,-2,-6,-9,4419,2,-1,·,·,·,
Cc1cc(NC(=O)CS(=O)(=O)Cc2ccccc2)no1,1,1,-6,2431,5,0,·,·,·,
Cc1cccc(C)c1OCc1cc(C(=O)N(C)CCc2ccccn2)no1,0,7,-7,6289,0,0,·,·,·,
COc1ccc(NC(=O)c2ccc(-c3ccc(OC)cc3)s2)cc1,1,-1,0,3422,11,0,·,·,·,
COc1cc(OC)cc(C(=O)NCCn2ccc3ccccc32)c1,-3,4,4,6827,0,5,0,-5,4,
SMILES,Mtb FBA inh,Anthrax LF inh2,BoNT-F LC inh,Autofluor counter,GDH-TPI counter-1,BoNT-A LC inh2,BoNTA LC inh 1,BoNT-F LC CP1,Anthrax LF CP1,others
Cc1ccc(Cc2c(-c3cccc(Cl)c3)nc3c(C)cc(Br)cn23)cc1,-4,-4,2,5871,·,0,·,·,·,
CC(=O)c1ccc(NS(=O)(=O)c2cccc(C(=O)Nc3ccccc3C(=O)O)c2)cc1,3,-2,-5,3368,27,4,0,-1,6,
COc1ccc(CCCc2nnc(SCC(=O)Nc3nc(C)cs3)n2C)cc1,1,-17,35*,11415,-3,?,0,-6,-1,
Cc1nn(-c2ccccc2)c2sc(C(=O)N3CCCCC3)cc12,4,5,38*,5079,1,0,2,4,2,
CC(C)C(C(=O)NCC1CCCO1)N(C(=O)CNS(=O)(=O)c1ccc(F)cc1)C1CCCCC1 (configuration not stated),3,-1,-4,5761,-3,0,·,·,·,
CCOC(=O)c1cnc(SC2CC(=O)N(c3cccc(OC)c3)C2=O)nc1N (configuration not stated),5,2,34,3383,4,2,2,-4,-1,
CC(C)N1CCc2c(sc(NC(=O)c3ccc4ccccc4c3)c2C(N)=O)C1,1,-2,-4,6180,10,2,·,·,·,
CCCOc1ccc(-c2nc(C#N)c(NCCCn3ccnc3)o2)cc1,105*,-38,58*,?,15,58*,-1,-3,0,Mtb FBA inh conf=105*;GDH-TPI counter-2=81*
Nc1c(C(=O)Nc2nc3ccccc3s2)sc2nc(-c3cccs3)ccc12,52*,28,30,3925,35*,50*,27,9,16,Mtb FBA inh conf=123*;GDH-TPI counter-2=114*
Nc1nc(NCc2ccccc2)nc(NCc2ccccc2)c1[N+](=O)[O-],0,-4,-5,7293,14,0,·,·,·,
CCc1ccc(-c2cc(C(F)(F)F)n3nc(C(=O)Nc4c(C)nn(Cc5ccc(F)cc5)c4C)cc3n2)s1,17,26,16,8750,4,33*,2,-6,2,
CN(CCOc1ccccc1)C(=O)c1cc([N+](=O)[O-])cc([N+](=O)[O-])c1,9,2,42*,4483,2,5,-1,-10,-2,
NC(=NCCc1ccccc1)c1cccc([N+](=O)[O-])c1,3,-6,-32,4311,-3,3,·,·,·,

# Compound activity from PubChem.
